High-throughput results deposited in PubChem BioAssay by National Center for Advancing Translational Sciences (NCATS).
RORgamma inh: ROR gamma (mouse) transcription inhibition | Drosophila S2 Gal4-RORgamma UAS-luciferase reporter, 20 h | AID 2551 | 5.4% of 310,000 active | Potency, µM (doses to about 53.6 µM), for inactives: at the top dose activity change, negative = inhibition, most hits filed as inhibitors; note: potency is the fitted concentration of half-maximal effect; nearly all actives have a fitted effect of over 60% in size
Target sequence (P51450 whole entry, looked up, the tested form may be a part): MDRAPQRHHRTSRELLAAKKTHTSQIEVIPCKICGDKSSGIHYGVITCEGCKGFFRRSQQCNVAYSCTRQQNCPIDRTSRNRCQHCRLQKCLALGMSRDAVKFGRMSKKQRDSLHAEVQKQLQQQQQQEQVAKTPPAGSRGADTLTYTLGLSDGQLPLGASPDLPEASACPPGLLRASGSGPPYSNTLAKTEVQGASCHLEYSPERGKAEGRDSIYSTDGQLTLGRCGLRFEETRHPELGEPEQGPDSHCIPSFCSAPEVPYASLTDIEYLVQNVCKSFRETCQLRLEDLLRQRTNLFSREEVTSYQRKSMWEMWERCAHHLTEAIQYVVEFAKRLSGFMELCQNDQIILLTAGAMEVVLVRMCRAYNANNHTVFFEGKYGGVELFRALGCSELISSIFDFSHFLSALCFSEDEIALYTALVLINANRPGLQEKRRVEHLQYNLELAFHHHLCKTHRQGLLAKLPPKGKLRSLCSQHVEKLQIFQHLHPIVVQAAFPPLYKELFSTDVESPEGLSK
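Using a luciferase readout, inhibitors were identified by reduced reporter activity in Drosophila cells coexpressing a copper-inducible Gal4–ROR gamma fusion and UAS-driven Photinus luciferase, incubated 20 hr after 700 uM copper sulfate.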
IL-1B inflam inh: blocks inflammasome-driven IL-1 beta release; THP-1 LPS/ATP IL-1B secretion, AlphaLISA, 16 h; active compounds read low; 4.7% of 360,000 active; AID 743279; activity change, % at 57.5 µM; in the data active = activity change below about -50%; inconclusive = mostly about -30% to -49%
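THP-1 cells pretreated 1 hr with compounds (up to 57.5 uM final), then stimulated with LPS (250 ng/mL final) plus ATP (1.25 mM final); secreted IL-1B measured by AlphaLISA after 16 hr, decreased signal indicating inhibition.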
TDP1 cell CPT: DT40-hTDP1 cell growth loss with CPT. chicken DT40 Tdp1-/-;hTDP1 cells + 20 nM CPT, ATP luminescence, 48 h. Potency, µM (highest dose often 46.2 µM), without a hit: top-dose activity change, negative = growth inhibition, most hits filed as inhibitors. 12% of 420,000 active; note: potency is the fitted concentration of half-maximal effect; nearly all actives have a fitted effect of over 55% in size
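Chicken DT40 Tdp1-/- cells stably complemented with human TDP1 were seeded at 400 cells/well in medium containing 20 nM camptothecin, exposed to pin-transferred compounds, and grown at 37 °C for at least 48 hr. Viability was read as ATP luminescence.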
Gal4-VP16 FLuc: Gal4-VP16 reporter inhibition counter-screen | Drosophila S2 Gal4-VP16 UAS-luciferase, luminescence, 20 h | Potency, µM (doses to about 53.6 µM), without a hit: at the highest dose activity, negative = inhibition, most hits filed as inhibitors | 3.5% of 310,000 active | AID 2546;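 note: Gal4-VP16 expression switched on by copper sulfate through the metallothionein promoter; potency is the fitted concentration of half-maximal effect; nearly all actives have a fitted effect of over 50% in size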
TDP1 cell noCPT: qHTS for Inhibitors of human tyrosyl-DNA phosphodiesterase 1 (TDP1): qHTS in cells in absence of CPT; 15% of 420,000 active; DT40 Tdp1-/- hTDP1 cells, no CPT, ATP luminescence, 48 h; AID 686978, 2013; Potency, µM (doses to about 46.2 µM), without a hit: top-dose activity change, negative = growth inhibition, actives largely listed as inhibitors; note: potency is the fitted concentration of half-maximal effect; nearly all actives have a fitted effect of over 55% in size
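Growth of hTDP1-complemented DT40 Tdp1-knockout cells is measured by ATP luminescence after at least 48 hr compound exposure at 37 °C, with DMSO substituting for the 20 nM CPT used in the parallel screen.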
LDHA block: blocks human lactate dehydrogenase A; activity change, % (values are at about 110 or 230 µM); purified LDHA, NADH/diaphorase-resazurin fluorescence; active compounds read low; P00338; 0.15% of 480,000 active; in the data active = activity change below about -30%; inconclusive = mostly about -25% to -30%;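 note: plate controls were DMSO wells for no effect and wells without enzyme for full effect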
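Enzyme activity of human lactate dehydrogenase 5 (2 nM; 0.06 mM NADH, 0.2 mM pyruvate, 5 min, RT) is measured via a resazurin/diaphorase fluorescence readout of residual NADH.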
Starred values were filed as active, the others as inactive; ? = inconclusive; / = no result given. In the library only some 18% were active in any assay of this set; here they are far more common. Unless noted, calls come from the whole dose curve; as a rule, active = well fitted curve in the direction sought with a large enough effect; inconclusive = small, poorly fitted or top-dose-only effect, or another doubt; inactive = no such curve, though single readings can be large; an effect the other way counts as inactive or inconclusive. Unless noted, % is set by controls: 0 for no effect and ±100 for the full control effect.

SMILES | RORgamma inh | IL-1B inflam inh | TDP1 cell CPT | Gal4-VP16 FLuc | TDP1 cell noCPT | LDHA block
Cc1ccccc1C(=O)NCCSc1c(C)[nH]c2ccccc12 | / | / | / | / | / | -5
CCOc1ccc2nc(N3CCCC(C(=O)NCCc4ccc(SC)cc4)C3)sc2c1 (stereo unspecified) | / | / | -24% | / | ? | -9
O=C(NNC(=S)NC(=O)c1ccccc1)c1cccc([N+](=O)[O-])c1 | 7.9µM* | 36 | ? | 11µM* | ? | 1
COc1cccc(CNC(=O)C2CCN(C(=O)N3CCOc4ccc(Cl)cc43)CC2)c1OC | / | / | ? | / | 21µM* | -1
CC(C)c1nnc(NC(=O)c2cc(=O)c3ccccc3o2)s1 | / | / | / | / | / | 1
CCOC(=O)C1=C(CNc2ccc(C)c(Cl)c2)NC(=O)NC1c1ccc(Cl)cc1 (stereo unspecified) | / | / | / | / | / | -3
Cc1ccc(-c2nnc(OCC3CCCO3)c3ccccc23)cc1 (stereo unspecified) | 25% | -66* | ? | -2% | 18µM* | -6
C(=C\c1ccccc1)/CN1CCN(C(c2cc3ccccc3o2)c2nnnn2C2CCCCC2)CC1 (stereo unspecified) | / | ? | 18µM* | / | ? | 2
Cc1ccc(NC(=O)C=C2CCCCC2)cc1 | / | / | / | / | / | -2
CCc1cc2c(=O)n(Cc3ccco3)c(SCC(=O)NC3CCS(=O)(=O)C3)nc2s1 (stereo unspecified) | 40% | -8 | ? | ? | -27% | -10
CCc1ccc(S(=O)(=O)Nc2c(C)nn(C)c2C)cc1 | ? | 19 | 11µM* | ? | 11µM* | 0
O=C(NCC(c1cccnc1)N1CCN(c2ccc(F)cc2)CC1)c1cccc(Cl)c1 (stereo unspecified) | 42% | -22 | 16µM* | -9% | 10µM* | 0
O=C1/C(=C/c2ccc(O)c([N+](=O)[O-])c2)SC(=S)N1Cc1ccccc1 | -2% | 9 | ? | -1% | 18µM* | -7
COc1ccc2cc(C(=O)NCC3(N(C)C)CCCCCC3)[nH]c2c1 | / | / | / | / | / | -12
COc1ccc(C[C@@H]2CN3C(=NC[C@@H]3C)N2CCNC(=O)c2ccc(C)c(Br)c2)cc1 | -6% | ? | 23µM* | -2% | 13µM* | 3
CCOC(=O)c1ccc(NC(=O)CN2C(=O)c3cccnc3Oc3ccc(Cl)cc32)cc1 | / | / | ? | / | 21µM* | -1
Cc1ccc(N2C(=O)c3cc(-c4ccco4)nn3CC2(C)C(=O)NC2CCCCC2)cc1 (stereo unspecified) | / | / | / | / | / | -2
COc1ccc(CCNC(=O)c2ccc3nc(-c4ccco4)c(-c4ccco4)nc3c2)cc1OC | 6% | -53* | 21µM* | 4% | 21µM* | 7
Cc1ccc(-c2ccc(Oc3ccc(C#N)c(C#N)c3)cc2)cc1 | / | / | / | / | / | 10
O=C(CCCCCn1c(=O)[nH]c2ccsc2c1=O)N1CCCCC1 | 42% | 9 | -15% | -10% | -14% | -5
CN(Cc1ccccc1Br)c1ccc(S(N)(=O)=O)cn1 | / | / | / | / | / | 0
COc1ccccc1-c1nc(-c2ccccc2)nc(N2CCN(C)CC2)c1C#N | 14µM* | -52* | -17% | -19% | ? | -4
CCOc1ccc(S(=O)(=O)NCCc2sc3nc(-c4ccc(F)cc4)nn3c2C)cc1 | / | / | ? | / | 15µM* | -1
Cc1ccc(-n2ncc(C(=O)Nc3ccc4c(c3)OCCO4)c2C2CCN(C(=O)OC(C)(C)C)CC2)cc1 | / | / | 21µM* | / | 21µM* | 2
CC1CSc2ccccc2NC1=S (stereo unspecified) | 7.1µM* | 14 | -3% | 7.9µM* | -13% | -10
